From the OligoGym collection come the findings set out here.
Also: reference of the scale not given here.

The first assay has as its target ASCC1. Description: pooled miR-30 sensor sort-seq; sequence = guide strand. To be noted: shRNA.
In turn, TTCTTCATGTTGATAGGTCTGT yielded a sensor-assay potency score (higher = more potent) of 1.07.

As to TAGACCGGAATCCTTGTGGGGT, the sensor-assay potency score (higher = more potent) is -0.676.

For the sequence TCCATTTCTATTTTCTTCCTAG, the sensor-assay potency score (higher = more potent) was -0.685.

The sequence TTTCACACTATTCCACTCTTTC displayed a sensor-assay potency score (higher = more potent) of -0.561.

TATGCTTATAGAGCAAGCTGGG had a sensor-assay potency score (higher = more potent) of -1.

As for TTGGACTGGATTCTTCCTGTAA, the sensor-assay potency score (higher = more potent) was -0.381.

Sequence TCAACTAATTCTTGTAGCCTGT showed a sensor-assay potency score (higher = more potent) of -0.154.

Take TAGCATCTCACATGTCTGCTGG: the sensor-assay potency score (higher = more potent) came out at 0.184.

TCTTGGACTGGATTCTTCCTGT had a sensor-assay potency score (higher = more potent) of 0.362.

The sequence AATTACACCATTTCGATGCTGG came in with a sensor-assay potency score (higher = more potent) of 0.516.

TCTCTTTCCAACTATATGCTTA came in with a sensor-assay potency score (higher = more potent) of -0.403.

TAGAAGTTCTCAAACAACTTTA gave a sensor-assay potency score (higher = more potent) of -0.0661.

A further assay concerns the target ASCL1. The description is as above. To be noted: shRNA.
In turn, ATGGAGTTCAAGTCGTTGGAGT registered a sensor-assay potency score (higher = more potent) of -1.08.

As for TTGAACAGTATTTAATAACATC, the sensor-assay potency score (higher = more potent) is -1.14.

As for TACATTAACAACATTTCTATAA, the sensor-assay potency score (higher = more potent) was -1.04.

TTGGAGTGCAAAGATACTGTTC: the sensor-assay potency score (higher = more potent) turned out to be 0.084.

Take TAAGTTTGTAATAAAACAGTAA: the sensor-assay potency score (higher = more potent) is -0.00305.

TTGCTTGGGCGCTGACTTGTGA gave a sensor-assay potency score (higher = more potent) of -0.493.

The sequence TTGCGCTCGCGCTCGTTGCGGC had a sensor-assay potency score (higher = more potent) of -0.896.

The sequence AAGTCGTTGGAGTAGTTGGGGG returned a sensor-assay potency score (higher = more potent) of -0.573.
